According to paper PMC12136788:
Positions count from the first letter of the chain named. Over roughly 24,000 sequences, “enrichment r” has its median near 0.99; the highest 2% begin near 3.7. This is one part of a sample in which the highest values are shown more often than they occur.

T1: UNK ZnF1-3 (human, UniProt Q9C0B0 31-174)
T1 sequence: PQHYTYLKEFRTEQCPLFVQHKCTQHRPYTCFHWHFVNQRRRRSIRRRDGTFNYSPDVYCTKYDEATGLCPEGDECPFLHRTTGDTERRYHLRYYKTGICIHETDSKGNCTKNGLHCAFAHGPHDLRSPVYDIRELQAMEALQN

B1: chr3:179287964:179287965:+_ENSG00000136518_ENST00000429709|hu_hu|hu_hu_hu_mus_True|18_18 (ssRNA)
RNA: GGGAGUUCUACAGUCCGACGAUCCUUGAGUGGUGAGAUGGCCUCCAUGUUCUCCCUGGGCACGCGGAGGGCAUUGGUGUCUAUGUAGUAGGUGGGCCCGCCCUGCUUGCCUUUGUCGCCAUCUAUUUCCAUCAUUGUACUUCCCAACAGAGGAUUGAGCAUCA
B2: chr5:171327072:171327073:-_ENSG00000072803_ENST00000265094|hu_hu|FALSE|FALSE (ssRNA)
RNA: GGGAGUUCUACAGUCCGACGAUCUACCAGCUCUGCUGCACACAGAGACCUGGCAUCCAGGUACGAAAGAAUGUUUUCUGCUAUGUGAUCUAAGCCUUGCUCUGGUAAAGCGGUAAUAAAGUCCCGCUGCAACAUGGGCUUCAGCAACAGAGGAUUGAGCAUCA
B3: 97033003_97034721_1993_CDS_ENSG00000121152_ENST00000240423|human|control|control (ssRNA)
RNA: GGGAGUUCUACAGUCCGACGAUCCCUGUGGUUUGCCUCUGCAUCUGCCUCCUUUCCGGAGAGCGCUGUCAGCAGACUCCACAUGCUCUGCUUCAGUUUCUUCAUGUCCAUCUUUUUGGCAGUCUUGGCAUAGUGAAUUUCAAUCAACAGAGGAUUGAGCAUCA
B4: chr2:151796264:151796265:-_ENSMUSG00000027459_ENSMUST00000062047|mus_mus|motif|central (ssRNA)
RNA: GGGAGUUCUACAGUCCGACGAUCUGUUCGGCUGGCCUCAGAUGGGGACACAGGACUAUCACACAAGUUGAUGAGGCUGCGGAGGAUGUCGAGGUCCAGUUGGGGCCGGCGGCCAGAACAGGGCAGGACUCGGCGACUGGGUGUCAACAGAGGAUUGAGCAUCA
B5: chr17:38438176:38438177:+_ENSG00000171475_ENST00000323571|hu_mus|FALSE|FALSE (ssRNA)
RNA: GGGAGUUCUACAGUCCGACGAUCCCCCCUGACCAUGUAGCUAGGGACUGAGAGUCACAGGGAAGGGAAAGCUUACACCUGGAAUGUGAAGAAUCUGAUUUACAGCUGAUGGCAGGUUGGGUUUCCAGAAGGGCAGACAGCGCACAACAGAGGAUUGAGCAUCA
B6: chr14:76904430:76904431:+_ENSMUSG00000022010_ENSMUST00000022587|mus_mus|mus_mus_mus_hu_True|58_98 (ssRNA)
RNA: GGGAGUUCUACAGUCCGACGAUCUGCAGCCAAAAACAGAGAGAGGGAAAAAAAGAGGGAACACCAGCAGCCUUGUACAAACUAGAUAAAAUCUUCUGGCUUUCCGCAGCCCAGGGAGAAACAGAAAACGGCAGCCCUAAUUUACAACAGAGGAUUGAGCAUCA
B7: chr1:163116941:163116942:-_ENSG00000143248_ENST00000313961|hu_mus|FALSE|FALSE (ssRNA)
RNA: GGGAGUUCUACAGUCCGACGAUCACAAAGCAGUCAGAAAGAACCAAAAAAAAGAAAAAAAAAAGAAAAAGAAAAAAGUGAGGGCUCUUAGACAACAGAUCCACAUAACCAAACUAACAUGAGCGAAAGAGUUAGCAACACAGCCAACAGAGGAUUGAGCAUCA
B8: chrX:71549762:71549763:+_ENSMUSG00000019087_ENSMUST00000019231|mus_mus|mus_mus_mus_hu_False|8_18 (ssRNA)
RNA: GGGAGUUCUACAGUCCGACGAUCAAACCCGUGUACUUCUUAUUGUUAGCACAACAUCACCAGAAAACGAUAACGACAGCCAAGCAGGACAGACAGUUAAGUAGUACUUCCACACUCCGCAAAUUCAAGGAACCUCAAACCUUACAACAGAGGAUUGAGCAUCA
B9: chr2:125499325:125499326:+_ENSMUSG00000091337_ENSMUST00000164756|mus_mus|FALSE|FALSE (ssRNA)
RNA: GGGAGUUCUACAGUCCGACGAUCGAGCUCUUCGGUCAGUCGAUUGACAACCAUCAGCGAAAACAGCUCUUCGAUAAAAGCUAGCUGGUCGAAAGGGCUCUUCUCACACCGCGCCUGAAAGCCGCCAUCCAGGGCAUCUCCGGCCAACAGAGGAUUGAGCAUCA
B10: chr14:76904430:76904431:+_ENSMUSG00000022010_ENSMUST00000022587|mus_mus|mus_mus_mus_hu_True|8_98 (ssRNA)
RNA: B6 RNA with C77U, A80G, A127U, C128G, G130U, C131G, A132C, G133U, C134G, C135G
B11: chr6:144948378:144948379:-_ENSMUSG00000030268_ENSMUST00000111742|mus_mus|FALSE|FALSE (ssRNA)
RNA: GGGAGUUCUACAGUCCGACGAUCAGGGAACACCAGGCCAGCAGGGCUGCAUGGGGAGCCCAAAUCUGCCCCAAUUAGAAACAAACAAACAAAAAAAAAACAACCAAAACAAAAAACAAAAGAACCUCACCAGCAAAAGAAACACAACAGAGGAUUGAGCAUCA
B12: chr3:9412954:9412955:+_ENSG00000134077_ENST00000452837|hu_mus|hu_hu_hu_mus_False|58_68 (ssRNA)
RNA: GGGAGUUCUACAGUCCGACGAUCGGUUGAUAUCUCUUCUUUGAUGGCUGGAUUUUCAUAAUAGUCCAAGAUAUGAGAAUCUAAAGCGCUGCUGGCAUGCUUUUUCUUACCAUCUUUCUCAUCUGCUUUGUCUCCUUGUCCACACAACAGAGGAUUGAGCAUCA
B13: chr16:94664741:94664742:+_ENSMUSG00000040785_ENSMUST00000117648|mus_hu|mus_mus_mus_hu_False|1_78 (ssRNA)
RNA: GGGAGUUCUACAGUCCGACGAUCUGGUACUGAUCUUGGUAGCUGAUAUUCAGGAGAAAUGUUGGCCAAGGGUGUAUAUAUGCUGGUGUACUGGGGCAAACCUGGUAACACGUUUAUGUAUGCUGGCGGUGUCUGGGUGCCAAACAACAGAGGAUUGAGCAUCA
B14: chr5:37680062:37680063:+_ENSMUSG00000029121_ENSMUST00000031004|mus_hu|mus_mus_mus_hu_False|1_8 (ssRNA)
RNA: GGGAGUUCUACAGUCCGACGAUCUUUGGGUGUAGCUGGUACCUCGUACACAGGACCGUCAUACAUGCCCCUGGAAACCCCUUGCAAUCCAAAAACCUUAUUCCUGAUUUUGACGCGCUGGUACAGGUGCUCUGGGAAUGGCUUCAACAGAGGAUUGAGCAUCA
B15: chrX:98862621:98862622:+_ENSMUSG00000034160_ENSMUST00000044475|mus_hu|mus_mus_mus_hu_False|18_28 (ssRNA)
RNA: GGGAGUUCUACAGUCCGACGAUCCUGCAUCUCCUUUAGAGUGUUUCCCAUAUUAGAGUAGGCAUCAGCAAAGGUAGGACUGAUUCGAAUAGCCUCCUUAUAAUGCAUCAGUGCUUCCUGCAGCUUGCCCUGCUGCUGCAGUACCAACAGAGGAUUGAGCAUCA
B16: chr7:135840685:135840686:-_ENSMUSG00000048170_ENSMUST00000057557|mus_mus|FALSE|FALSE (ssRNA)
RNA: GGGAGUUCUACAGUCCGACGAUCCAACUCCCUUGAUUUAUCAAGGCCGACCCUGUUUCCUUGGUUAGCAGGGAAGAAUCUAAGGGACCACUGAUUGAUCUUCACACACAGCAGAUGAGAUUAACAGCAAGGUUCUAACUUUUCCAACAGAGGAUUGAGCAUCA
B17: 128051196_128051651_161_3pUTR_ENSG00000163161_ENST00000285398|human|control|control (ssRNA)
RNA: GGGAGUUCUACAGUCCGACGAUCCGCCGCCGAGGGAACCGCUUCCUGAGGGUCGUUCCCCGGGGCGUCCUCUUCAUCAUCCUCUUCAUCCUCAUAGUGCCGCUUCCUGGAUUUCUUCUUGUCGCGGUCCGCUCGGUCUCUUUUCAACAGAGGAUUGAGCAUCA
B18: chr1:235506153:235506154:+_ENSG00000152904_ENST00000391855|hu_mus|FALSE|FALSE (ssRNA)
RNA: GGGAGUUCUACAGUCCGACGAUCGAAGACAGCUACACUUACAUAUAAUAAAUAAAUCUUAAAAAAAAAAAAAAGAAAAGAUAAAUGGGAUGAAGCCACUCCUCAUUUUCAACUGAAAGAAGCUACUGAGUCUAAUCCAGAAAGCAACAGAGGAUUGAGCAUCA
B19: chr16:94690093:94690094:+_ENSMUSG00000040785_ENSMUST00000117648|mus_hu|mus_mus_mus_hu_True|1_48 (ssRNA)
RNA: GGGAGUUCUACAGUCCGACGAUCGGGCUGGGAUGACGGACACACAGCCUCGAUUCCAGGGGGAAAAAGUCUUAGUCGAUACUAAUUUAAAAAGUAUAAUGAUUUUUGAAAAUCAGAUUACAUCUAUAAAAGAUGAAAGCACUUCAACAGAGGAUUGAGCAUCA
B20: chr15:12269436:12269437:+_ENSMUSG00000022200_ENSMUST00000059680|mus_mus|motif|central (ssRNA)
RNA: GGGAGUUCUACAGUCCGACGAUCUAAAAGACUUUUUCUUCUCAUUCCACAAGCCUCUAACUGUAACCUUCCUCUCAAAGCGGAUUCAAUUAACAUACAGCCACGUAAUCCAGAUGAUAUACAGUCAUUCCAAAAUGAUGUGUACAACAGAGGAUUGAGCAUCA
B21: chr2:27118074:27118075:-_ENSMUSG00000009621_ENSMUST00000056176|mus_mus|FALSE|FALSE (ssRNA)
RNA: GGGAGUUCUACAGUCCGACGAUCCACAGAUAUAUAAUGGGAGACUUAGAUGAAAUAAUUACAACUUCCCCUCCCCCUUCUAAAAUACAAACAGAUAAAACAUAACAGGACAAAAAAAGCUACAACAACAGAAAAACAAACAGACAACAGAGGAUUGAGCAUCA
B22: chr2:27118074:27118075:-_ENSMUSG00000009621_ENSMUST00000056176|mus_mus|motif|central (ssRNA)
RNA: B21 RNA with U80G, A81G

Target: T1, UNK ZnF1-3
Assay: nsRBNS (natural sequence RNA bind-n-seq); RBNS binding buffer (assumed for nsRBNS): 25 mM Tris pH 7.5, 150 mM KCl, 3 mM MgCl2, 0.01% Triton X-100, 500 ug/ml BSA, 20 U/ml SUPERase-In, 4 C; UNK is unkempt and MSI1 is Musashi-1; names of the RNAs are library labels; protein concentration not given here; high values mean tight binding

With B1 as the binder, how does the binding signal read?
Its binding signal is 0.497 enrichment R.

For B2, which binding signal is on record?
Its binding signal is 1.05 enrichment R.

Which binding signal does the source give for B3 here?
The binding signal was 0.375 enrichment R.

With B4 as the binder, how does the binding signal read?
Its binding signal is 0.777 enrichment R.

How did the binding signal turn out when B5 was run?
The binding signal was 1.6 enrichment R.

Which binding signal does the source give for B6 here?
Its binding signal is 3.56 enrichment R.

B7 was tested. Which binding signal did it give?
The binding signal was 10.6 enrichment R.

How did the binding signal turn out when B8 was run?
The binding signal was 1.46 enrichment R.

B9 was tested. Which binding signal did it give?
Its binding signal is 1.3 enrichment R.

For B10, which binding signal is on record?
Its binding signal is 3.33 enrichment R.

How did the binding signal turn out when B11 was run?
Its binding signal is 7.87 enrichment R.

For B12, which binding signal is on record?
Its binding signal is 0.465 enrichment R.

With B13 as the binder, how does the binding signal read?
The binding signal was 0.93 enrichment R.

For B14, which binding signal is on record?
The binding signal was 0.776 enrichment R.

Which binding signal does the source give for B15 here?
The binding signal was 1.08 enrichment R.

How did the binding signal turn out when B16 was run?
The binding signal was 1.03 enrichment R.

For B17, which binding signal is on record?
The binding signal was 0.493 enrichment R.

B18 was tested. Which binding signal did it give?
The binding signal was 20.8 enrichment R.

B19 was tested. Which binding signal did it give?
Its binding signal is 0.785 enrichment R.

With B20 as the binder, how does the binding signal read?
The binding signal was 0.956 enrichment R.

For B21, which binding signal is on record?
Its binding signal is 4.31 enrichment R.

For B22, which binding signal is on record?
The binding signal was 3.78 enrichment R.
